Assay results published in PubChem BioAssay AID1159580 (chemical genetic matrix, 2015).
Where “and” joins values, the source holds several entries; their conditions need not be identical. Equal values may be shown once. Hit rate of the full screen: of about 5,500 compounds, about 2,000 (36%) were called active. Inconclusive results (about 18%) are left out. Rule as the data show it: active = normalized growth mostly below about 0.91 (no sharp cut-off); inconclusive = no clear call, values can overlap the other calls; inactive = mostly above about 0.92. The list shows a part of the results.

Assay: chemical genetic growth profiling, strain panel (AID 1159580);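 also: tested at 20 µM; growth read once vehicle control cultures reached saturation at 30 °C; 1 = growth at the plate median or of vehicle wells; lower values mean less growth of the strain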
Settings: S. cerevisiae deletion strains, growth OD

Measured: normalized growth

COc1ccccc1OCC(O)CO (stereo not drawn)
inactive: locus YAL021C, strain ccr4, hits give low values 1.02 | locus YAL026C, strain drs2, hits give low values 1.02 | locus YAL030W, strain snc1, hits give low values 1.02 | locus YBL061C, strain skt5, hits give low values 1.02 | locus YBR009C, strain hhf1, hits give low values 1.02 | locus YBR021W, strain FUR4, hits give low values 1.02 | locus YBR023C, strain chs3, hits give low values 1.02 | locus YBR171W, strain sec66, hits give low values 1.04 | locus YBR229C, strain ROT2, hits give low values 1 | locus YBR231C, strain swc5, hits give low values 1.02 | locus YBR279W, strain paf1, hits give low values 1.03 | locus YCL011C, strain gbp2, hits give low values 1.02 | locus YCL016C, strain dcc1, hits give low values 1.02 | locus YCL029C, strain bik1, hits give low values 0.972 | locus YCL061C, strain MRC1, hits give low values 1.03 | locus YCL069W, strain vba3, hits give low values 1.01 | locus YCR088W, strain abp1, hits give low values 1.02 | locus YDL005C, strain med2, hits give low values 1.04 | locus YDL035C, strain GPR1, hits give low values 1.02 | locus YDL040C, strain nat1, hits give low values 1.02 | locus YDL074C, strain BRE1, hits give low values 1 | locus YDL101C, strain DUN1, hits give low values 1.01 | locus YDL134C, strain PPH21, hits give low values 0.997 | locus YDL185W, strain tfp1, hits give low values 1 | locus YDL192W, strain arf1, hits give low values 1 | locus YDR001C, strain nth1, hits give low values 1.02 | locus YDR069C, strain doa4, hits give low values 1.02 | locus YDR101C, strain arx1, hits give low values 0.972 | locus YDR137W, strain rgp1, hits give low values 1.03 | locus YDR159W, strain sac3, hits give low values 1.02 | locus YDR162C, strain NBP2, hits give low values 1.01 | locus YDR195W, strain ref2 1.02 | locus YDR297W, strain sur2, hits give low values 1.02 | locus YDR318W, strain mcm21, hits give low values 1.02 | locus YDR334W, strain swr1, hits give low values 1.03 | locus YDR335W, strain msn5, hits give low values 1.03 | locus YDR388W, hits give low values 0.99 | locus YDR392W, strain spt3, hits give low values 0.987 | locus YDR502C, strain sam2, hits give low values 1.02 | locus YEL003W, strain gim4, hits give low values 1.01 | locus YEL037C, strain rad23, hits give low values 1.02 | locus YEL061C, strain CIN8 (second series), hits give low values 1.02 | locus YEL061C, strain CIN8, hits give low values 1.03 | locus YER015W, strain faa2, hits give low values 1.02 | locus YER016W, strain bim1, hits give low values 1.04 | locus YER110C, hits give low values 0.988 | locus YER111C, strain swi4, hits give low values 1.02 | locus YER155C, strain BEM2 (second series), hits give low values 1.02 | locus YER155C, strain BEM2, hits give low values 1.01 | locus YER167W, strain BCK2, hits give low values 1 | locus YFR010W, strain ubp6, hits give low values 1.02 | locus YGL078C, strain dbp3, hits give low values 1.02 | locus YGL086W, strain mad1, hits give low values 1 | locus YGL167C, strain pmr1, hits give low values 1.02 | locus YGL173C, strain kem1, hits give low values 1.02 | locus YGL227W, strain vid30, hits give low values 1.03 | locus YGL240W, strain doc1, hits give low values 1.03 | locus YGL248W, strain PDE1, hits give low values 1.01 | locus YGL253W, strain hxk2, hits give low values 1.01 | locus YGR078C, strain PAC10, hits give low values 1.01 | locus YGR135W, strain pre9, hits give low values 1.04 | locus YGR252W, strain gcn5, hits give low values 1.22 | locus YHR013C, strain ard1, hits give low values 1.04 | locus YHR027C, strain rpn1, hits give low values 1.01 | locus YHR030C, strain SLT2, hits give low values 1 and 0.993 | locus YHR079C, strain IRE1 (second series), hits give low values 0.988 | locus YHR079C, strain IRE1, hits give low values 0.965 | locus YHR094C, strain hxt1, hits give low values 0.978 | locus YHR129C, strain ARP1, hits give low values 0.964 | locus YHR142W, strain chs7, hits give low values 1.03 | locus YHR200W, strain rpn10, hits give low values 1.01 | locus YIL066C, strain RNR3, hits give low values 1 | locus YIL073C, strain SPO22, hits give low values 1.05 | locus YIL125W, strain kgd1, hits give low values 1.01 | locus YIR030C, strain dcg1, hits give low values 0.99 | locus YJL092W, strain hpr5, hits give low values 1.03 | locus YJL095W, strain BCK1 (second series), hits give low values 1.02 | locus YJL095W, strain BCK1, hits give low values 1.03 and 0.964 | locus YJL115W, strain asf1, hits give low values 1.02 | locus YJL129C, strain trk1, hits give low values 1.04 | locus YJL134W, strain LCB3, hits give low values 1 | locus YJL154C, strain vps35, hits give low values 1.01 | locus YJL164C, strain tpk1, hits give low values 1.02 | locus YJL166W, strain qcr8, hits give low values 1.03 | locus YJL168C, strain set2, hits give low values 0.986 | locus YJL187C, strain SWE1 (second series), hits give low values 1.01 | locus YJL187C, strain SWE1, hits give low values 1.05 | locus YJR043C, strain POL32, hits give low values 1.01 | locus YJR066W, strain TOR1, hits give low values 0.924 | locus YKL009W, strain mrt4, hits give low values 1.01 | locus YKL068W, hits give low values 1.01 | locus YKL085W, strain MDH1 (second series), hits give low values 0.999 | locus YKL085W, strain MDH1, hits give low values 0.999 | locus YKL160W, strain elf1, hits give low values 1.02 | locus YKR001C, strain vps1, hits give low values 0.998 | locus YKR026C, strain gcn3, hits give low values 1.02 | locus YKR091W, strain srl3, hits give low values 1.02 | locus YLL001W, strain dnm1, hits give low values 1.02 | locus YLL026W, hits give low values 1.02 | locus YLL041C, strain sdh2, hits give low values 1.01 | locus YLR027C, strain aat2, hits give low values 1.01 | locus YLR039C, strain RIC1, hits give low values 1.02 | locus YLR058C, strain SHM2, hits give low values 1.01 | locus YLR102C, strain apc9, hits give low values 0.982 | locus YLR113W, strain HOG1, hits give low values 0.999 | locus YLR221C, strain rsa3, hits give low values 1.01 | locus YLR258W, strain gsy2, hits give low values 1.01 | locus YLR262C, strain YPT6 (second series), hits give low values 1.02 | locus YLR262C, strain YPT6, hits give low values 1.04 | locus YLR268W, strain sec22, hits give low values 1.01 | locus YLR320W, strain mms22, hits give low values 1.03 | locus YLR330W, strain CHS5, hits give low values 1.02 | locus YLR342W, strain FKS1 (second series), hits give low values 1.01 | locus YLR342W, strain FKS1, hits give low values 1.02 | locus YLR357W, strain rsc2, hits give low values 1.03 | locus YLR370C, strain arc18, hits give low values 1.02 | locus YLR371W, strain rom2, hits give low values 0.965 | locus YLR384C, strain iki3, hits give low values 1.02 | locus YLR418C, strain cdc73, hits give low values 1.06 | locus YML016C, strain PPZ1, hits give low values 1 | locus YML032C, strain rad52, hits give low values 1.01 | locus YML120C, strain ndi1, hits give low values 1.02 | locus YML124C, strain tub3, hits give low values 0.996 | locus YMR058W, strain fet3, hits give low values 1.02 | locus YMR078C, strain ctf18, hits give low values 0.99 | locus YMR125W, strain sto1, hits give low values 1.06 | locus YMR129W, hits give low values 1.02 | locus YMR205C, strain PFK2, hits give low values 1.02 | locus YMR223W, strain ubp8, hits give low values 1.03 | locus YMR231W, strain pep5, hits give low values 1.02 | locus YMR307W, strain GAS1, hits give low values 1.05 | locus YNL067W, strain RPL9B, hits give low values 1.02 | locus YNL071W, strain lat1, hits give low values 1.02 | locus YNL153C, strain GIM3, hits give low values 1.01 | locus YNL183C, strain NPR1, hits give low values 0.956 | locus YNL209W, strain ssb2, hits give low values 1.02 | locus YNL233W, strain BNI4, hits give low values 1.01 | locus YNL248C, strain rpa49, hits give low values 1.04 | locus YNL250W, strain rad50, hits give low values 1.02 | locus YNL271C, strain bni1, hits give low values 1.01 | locus YNL298W, strain CLA4, hits give low values 1.01 | locus YNL307C, strain MCK1, hits give low values 0.99 | locus YNL322C, strain KRE1 (second series), hits give low values 1.04 | locus YNL322C, strain KRE1, hits give low values 1.01 | locus YNR049C, strain mso1, hits give low values 1.02 | locus YNR052C, strain pop2, hits give low values 0.998 | locus YOL012C, strain htz1 0.827 | locus YOL147C, strain pex11, hits give low values 0.995 | locus YOR001W, strain rrp6, hits give low values 0.995 | locus YOR061W, strain CKA2, hits give low values 1.01 | locus YOR069W, strain VPS5, hits give low values 1.01 | locus YOR070C, strain gyp1, hits give low values 1.02 | locus YOR080W, strain dia2, hits give low values 1.04 | locus YOR083W, strain WHI5, hits give low values 1.02 | locus YOR106W, strain vam3, hits give low values 1.02 | locus YOR136W, strain idh2, hits give low values 0.994 | locus YOR144C, strain elg1, hits give low values 0.993 | locus YOR184W, strain ser1, hits give low values 1 | locus YOR231W, strain MKK1, hits give low values 0.991 | locus YOR265W, strain rbl2, hits give low values 1.02 | locus YOR270C, strain vph1, hits give low values 1.05 | locus YOR290C, strain snf2, hits give low values 0.99 | locus YOR316C, strain cot1, hits give low values 0.986 | locus YPL051W, strain arl3, hits give low values 1.01 | locus YPL078C, strain atp4, hits give low values 1.02 | locus YPL106C, strain sse1, hits give low values 1.01 | locus YPL240C, strain hsp82, hits give low values 1.02 | locus YPL256C, strain CLN2, hits give low values 0.977 | locus YPR119W, strain clb2, hits give low values 0.992 | locus YPR141C, strain kar3, hits give low values 0.996 | locus YPR163C, strain tif3, hits give low values 1.01 | locus YPR167C, strain met16, hits give low values 0.999 | strain wtn01, hits give low values 1.05
